Assay outcomes from PubChem BioAssay.
CHX counter – counter-screen hit for Shiga toxin inhibitors, cycloheximide. cell reporter, cycloheximide protein synthesis inhibition counterscreen. AID 2314. hit rate 12% among 300,000. max response, %; in the data active means max response mostly above about 13%, no sharp cut-off; inactive means mostly below about 14%; further: read at 38.3 µM for the half of the compounds with a filed dose; 0% is about no effect
VACV Venus inh – inhibitors of vaccinia virus (Venus reporter). Vaccinia virus Venus reporter expression, fluorescence. Potency, µM (highest dose often 36.5 µM), for inactives: at the highest dose activity change, negative = inhibition, usual class: inhibitors. hit rate 0.46% among 330,000. AID 720580; calls by dose curve; tested in A549 cells; further: potency means the concentration at half of the fitted maximal effect; on the % scale 0 is the no-effect control and ±100 the full control effect; nearly all actives have a fitted effect of over 30% in size
Vaccinia mCherry – inhibitors of vaccinia virus infection (mCherry reporter signal); Vaccinia virus mCherry reporter infection, fluorescence; Potency, µM (titrated, usually from 36.5 µM), for the others: at the highest dose activity change, negative = inhibition, actives largely listed as inhibitors; hit rate 0.63% among 310,000; AID 720579; calls by dose curve; tested in A549 cells; further: potency means the concentration at half of the fitted maximal effect; on the % scale 0 is the no-effect control and ±100 the full control effect; nearly all actives have a fitted effect of over 35% in size
Lassa entry inh – Lassa virus entry inhibition. Lassa virus pseudotype entry inhibition, cell reporter. Potency, µM (highest dose often 37.9 µM), for the others: at the highest dose activity change, negative = inhibition, hits mostly inhibitors. hit rate 1.2% among 300,000; calls by dose curve; tested in HEK293 cells; further: potency means the concentration at half of the fitted maximal effect; on the % scale 0 is the no-effect control and ±100 the full control effect; nearly all actives have a fitted effect of over 50% in size
Shiga toxin inh – Shiga toxin inhibition; hit rate 9.2% among 290,000; Vero cells, Shiga toxin protein synthesis inhibition reporter; inhibition, % at 38.7 µM; in the data active means inhibition mostly above about 28%, no sharp cut-off; inactive means mostly below about 43%; further: 0% is about no effect
Marburg entry inh – Marburg virus entry inhibition. Marburg virus pseudotyped entry inhibition, cell reporter. Potency, µM (highest dose often 37.8 µM), for the others: at the top dose activity change, negative = inhibition, most hits filed as inhibitors. hit rate 1.8% among 300,000. AID 540276; calls by dose curve; tested in HEK293 cells; further: potency means the concentration at half of the fitted maximal effect; on the % scale 0 is the no-effect control and ±100 the full control effect
Numbers without * were called inactive; i = inactive; ? = inconclusive; . = not tested or not shown; [ ] = dose if it differs, or a comment. The full list was thinned out, with hits kept by preference.

SMILES | CHX counter | VACV Venus inh | Vaccinia mCherry | Lassa entry inh | Shiga toxin inh | Marburg entry inh
CCc1ccccc1NC(=O)CCN1C(=O)C2C3CCC(C3)C2C1=O (configuration not stated) | 6.7 | -2.6% | -9.7% | . | -13.3 | -1.6%[46.1 µM]
Cc1ccccc1-c1noc(-c2ccccc2C(=O)NCC2CCCO2)n1 (configuration not stated) | 17.0 | . | . | . | 45.9 | .
CN(C)/N=C/c1ccc(/C=N/NC(N)=S)o1 | -1.2 | -12.6% | -5.4% | -0.1%[46.1 µM] | -3.6 | ?
C(#Cc1ccc(C#CCN2CCOCC2)cc1)CN1CCOCC1 | -2.4 | . | . | -19.2% | -8.0 | -1.4%
CN1CCN(C(=O)c2ccccc2-c2nc(-c3ccccc3)no2)CC1 | 21.6* | -28.4% | . | 0.8% | 61.6 | -1.5%
COc1ccc(NC(=O)c2sc(SCc3ccccc3)nc2N)cc1 | 21.6* | -10.5% | i | ? | 23.7 | -2.2%
C=CCn1c(SCC(=O)Nc2sccc2C(N)=O)nc2sc(CC)cc2c1=O | 5.5 | 10µM* | . | ? | 2.0 | 12.6µM*
COc1ccc2c(c1)C/C(=C\c1ccc(N(C)C)cc1)C2=O | . | 48.3% | -24.0% | . | . | .
Cc1ccc(NC(=O)C2CCN(S(=O)(=O)c3ccc4[nH]c5c(c4c3)CCCCC5)CC2)cc1 | . | -23.1% | -22.9% | -7.2%[46.1 µM] | . | .
Cc1ccc(OCCC(=O)OCC(=O)NCCc2ccc(Cl)cc2)cc1 | . | -12.0% | i | -6.0%[46.1 µM] | . | 6.4%
O=C(c1ccc(F)cc1)C(Cc1ccccc1)N1CCCCC1 (configuration not stated) | 34.6* | -5.9% | i | 17.5% | 69.2* | -0.4%
CCC(COC)NC(=O)CCc1nnc(Cc2c[nH]c3ccccc23)o1 (configuration not stated) | -2.0 | . | . | . | 1.7 | .
Cc1cc(N2CCN(c3ccc(F)cc3)CC2)n2nc(-c3ccc(Cl)cc3)nc2n1 | . | 2.8% | -4.4% | 10.5%[46.1 µM] | . | -7.9%[46.1 µM]
CCC(C)(C)NC(=O)C(c1ccccc1Cl)N(Cc1cccnc1)C(=O)CCC(=O)Nc1cc(C)on1 (configuration not stated) | -3.3 | -12.8% | i | ? | -3.9 | -5.7%[46.1 µM]
CC(=O)c1cccc(NC(=S)NC(=O)c2ccc(C)cc2Cl)c1 | 37.8* | . | . | . | 90.4* | .
Cc1c(C(=O)N2CCCC2)sc2ncnc(NCCN(C)C)c12 | . | -19.4% | i | . | . | .
O=S(=O)(Nc1cccc(-c2ccc(N3CCCCCC3)nn2)c1)c1ccccc1F | 31.8* | -13.5% | -13.6% | ? | 110.2* | .
O=[N+]([O-])c1nn(-c2ccc(Cl)cc2)n(O)c1=NCc1ccccc1Cl | 35.0* | -10.9% | ? | -16.0%[46.1 µM] | 73.9* | 1.0%[46.1 µM]
C=CCC[C@H](Cc1ccc(F)cc1)C(=O)OC[C@@H](NC(=O)[C@@H](CC=C)CC(=O)N(CCO)Cc1ccccc1)C(C)(C)C | . | 12.6µM* | ? | . | . | .
Cc1cc(OC(C)C(=O)N(Cc2ccco2)Cc2ccccc2F)cc(C)c1Cl (configuration not stated) | . | -3.5% | 3.6% | 2.9%[46.1 µM] | . | -12.9%[46.1 µM]
CCOC(=O)c1ccccc1NC(=O)c1c2c(nc3ccccc13)C(=O)N(C1CCCCC1)C2 | . | 3.1% | -2.8% | 6.4%[46.1 µM] | . | .
COc1cc2c(cc1NC(=O)C(C)N1CCN(S(=O)(=O)c3ccc(C)c(C)c3)CC1)oc1ccccc12 (configuration not stated) | -1.1 | . | . | -8.1% | -9.8 | 10.2%
Nc1ncnc2nn(C3OC(CO)C(O)C3O)nc12 (configuration not stated) | . | ? | -25.3% | . | . | .
COc1ccc(NC(=O)CC2C(=O)N(c3ccccc3)C(=O)N2Cc2cccnc2)cc1 (configuration not stated) | . | -4.5% | -2.5% | 0.0%[46.1 µM] | . | .
Cc1ccc(Nc2ncnc3onc(C)c23)cc1Cl | . | -15.8% | -15.6% | ? | . | .
SMILES | CHX counter | VACV Venus inh | Vaccinia mCherry | Lassa entry inh | Shiga toxin inh | Marburg entry inh
Cc1c(C(=O)NCc2ccc(F)cc2)oc2ccc(S(=O)(=O)N3CCOCC3)cc12 | -1.8 | -12.5% | -18.7% | . | 2.1 | ?
CCN1CCN(C(=S)Nc2ccc3nc4n(c(=O)c3c2)CCCCC4)CC1 | 0.9 | -18.7% | -18.8% | -24.9%[46.1 µM] | -11.2 | -9.0%[46.1 µM]
O=C(CCS(=O)(=O)c1ccccc1)N1CCN(c2ccccc2F)CC1 | 35.0* | -10.4% | -18.5% | ? | 109.5* | 7.1%
C=CCNCCOCCOc1ccccc1-c1ccccc1 | 19.8* | -18.8% | ? | . | 96.9* | .
O=C(NC(c1ccccc1)c1ccc2ccccc2n1)C1CCN(Cc2cccc(C(F)(F)F)c2)CC1 (configuration not stated) | . | -29.4% | -15.9% | . | . | .
Nc1ccc(C(=O)OCc2nc3c(ccc4ccccc43)[nH]2)cc1 | 24.6* | -24.3% | -29.2% | 8.91µM* | 80.1* | ?
Nc1nc(-c2ccc(-c3ccccc3)cc2)cs1 | 62.0* | ? | ? | -27.0%[46.1 µM] | 151.2* | ?
Cc1ccc(-n2nnnc2SCC(=O)Nc2ccc3c(c2)COC3=O)cc1C | 16.5* | -17.8% | -19.3% | -3.1% | -3.5 | -3.4%[46.1 µM]
CCCC(=O)Nc1ccc(C(=O)/C=C/c2ccc(SC)cc2)cc1 | 22.4 | ? | . | ? | 28.1 | ?
CCCCn1nc(C(=O)Nc2cc(S(=O)(=O)N(C)C)ccc2C)c2ccccc2c1=O | 2.9 | . | . | . | -7.3 | .
CCC(C)n1c(SCc2ccc(F)cc2Cl)nc2ccsc2c1=O (configuration not stated) | . | -6.7% | -7.9% | ? | . | .
COc1ccc(-c2noc(-c3ccccc3C(=O)NCC3CCCO3)n2)cc1 (configuration not stated) | 19.1* | -10.7% | i | ? | 10.5 | -27.2%[46.1 µM]
COC(c1ccccc1)c1nnc(CCC(=O)N(C)C(C2CC2)C2CC2)o1 (configuration not stated) | 50.2* | -8.4% | i | 5.2% | 83.8* | ?
CCCc1nc2ccc(Cl)cn2c1Cc1ccccc1 | . | -12.5% | 0.1% | . | . | .
COc1ccc2c(c1)c1c(c(=O)n(-c3ccc(OC)c(OC)c3)c(=O)n1Cc1ccccc1C)n2C | -3.3 | -6.7% | -18.5% | -11.5%[46.1 µM] | -4.7 | .
CCOC(=O)CNc1ncnc2c1nnn2C | . | -2.9% | -14.3% | 7.3%[46.1 µM] | . | .
O=C(Cc1cccs1)N/N=C/C(Cl)=C/c1ccccc1 | 31.5* | 4.1% | i | -0.1% | 117.8* | ?
O=C(Nc1cccnc1Cl)c1ccc(Cl)cc1 | 36.2* | -10.0% | 4.2% | 12.8%[46.1 µM] | 70.4* | ?
Cn1nc(C(=O)OCc2ccccc2F)c2ccccc2c1=O | 11.9 | -9.8% | -12.5% | . | 34.7* | 9.8%[46.1 µM]
CSc1ccc(/C=C/C(=O)OCC(=O)N2CCCCCC2)cc1 | . | -22.9% | ? | 5.0% | . | 12.9%
COc1ccc(NC(=O)C/C(C)=N/NC(=O)c2cnccn2)cc1 | 28.0* | -7.0% | -8.9% | -3.7%[46.1 µM] | 98.9* | ?
Cc1onc(-c2cccc(Cl)c2Cl)c1C(=O)O/N=C(\N)c1ccc([N+](=O)[O-])o1 | 9.1* | ? | ? | 8.3% | 32.2 | 12.5%[14.2 µM]
COc1ccc(-n2nnnc2C(c2cccc3ccccc23)N2CCN(C/C=C/c3ccccc3)CC2)cc1 (configuration not stated) | . | -2.1% | i | . | . | .
CN(C)c1ccc(/C=N/NC(=O)c2nonc2N)cc1[N+](=O)[O-] | 40.5* | -0.4% | 7.0% | 2.7% | 133.1* | -2.7%[46.1 µM]
Cc1c(NC(=O)c2cc3c(s2)-c2ccccc2OC3)cccc1[N+](=O)[O-] | 15.7* | -26.2% | ? | ? | 10.6 | ?
CCOC(=O)C1C(=O)C=C(c2ccc(C)cc2)CC1c1ccccc1 (configuration not stated) | 7.2 | -6.4% | -16.1% | 15.8µM* | 6.6 | 19.6%[46.1 µM]
CCOC(=O)/C(C#N)=C/C=C1/C=CC=CN1C | 27.1* | -13.5% | -16.1% | 0.3%[46.1 µM] | 34.4 | ?
NNc1nc(-c2ccccc2)cc(-c2ccccc2O)n1 | -0.5 | . | . | -16.9% | 7.5 | ?
